A350 autofl: compound fluoresces in the Alexa 350 spectral region; Compound autofluorescence, 340/450 nm, Alexa 350 dye-equivalents; active compounds read high; max dye-equivalent concentration, M; 59,000 tested, 11% active; AID 590; in the data active means max dye-equivalent concentration above about 10 nM; inconclusive means mostly about 1.1 nM to 9.6 nM
CRE-bla Fsk: alters forskolin-stimulated CRE reporter signaling in CHO cells. Potency, µM (titrated, usually from 38.2 µM), without a hit: at the highest dose activity change, negative = inhibition, actives largely listed as activators. 71,000 tested, 2.5% active. CHO CRE-bla reporter (cAMP response element driving beta-lactamase), forskolin EC10, beta-lactamase ratio; active means well fitted activation curve with a large enough effect in the signal ratio, with a control signal flat, not every such curve was filed as active; inconclusive means small, poorly fitted or top-dose-only effect, or effect the other way, or a change in a side signal; the % refers to the signal ratio; further: potency means the concentration at half of the fitted maximal effect; % of control where 0% means no effect
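Using CellSensor CRE-bla CHO cells in Opti-MEM with 0.5% dialyzed FBS, compounds were titrated with EC10 NKH 477 for 3 h at 37 °C. CCF4 ratio (460/530 nm) gave %Activity; AC50 derived.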
HSD17B inh: blocks hydroxysteroid 17-beta dehydrogenase activity; Q99714; recombinant HSD17B10, NADH fluorescence kinetic; Potency, µM (doses to about 57.1 µM), for the others: top-dose activity change, negative = inhibition, actives largely listed as inhibitors; 75,000 tested, 7.6% active; AID 893;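 further: the protocol describes HADH2 (HSD17B10) and not the HSD17B4 of the title; potency means the concentration at half of the fitted maximal effect; on the % scale 0 is the no-effect control and ±100 the full control effect; nearly all actives have a fitted effect of over 70% in size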
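Enzyme plus compound, 15 min room temperature; substrate mix added (NAD+ 1 mM, beta-hydroxybutyryl-CoA 90 uM final); plates read kinetically for NADH fluorescence. HADH2 was His-tagged, E. coli-derived, 20 nM.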
AID923: qHTS Assay for Allosteric/Competitive Inhibitors of Caspase-1: Spectroscopic Profiling in AFC Spectral Region | Potency, µM (titrated, usually from 57.5 µM), inactives show at the top dose fluorescence increase, usual class: activators | 75,000 tested, 1.1% active | compound fluorescence, AFC spectral region (405/520 nm); further: potency means the concentration at half of the fitted maximal effect; 0% is about no effect
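Compound autofluorescence profiled at 405 nm ex/520 nm em during kinetic caspase 1 run (50 nM enzyme, 5 uM Ac-WEHD-AFC, HEPES pH 7.5, 10 mM DTT). Titration up to 57 uM; baseline from regression intercept, normalized to AFC standard curve.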
4-MU autofl: compound fluoresces in the 4-MU spectral region. 59,000 tested, 11% active. compound autofluorescence, 340/450 nm, 4-MU equivalents; active compounds read high. max dye-equivalent concentration, M; in the data active means max dye-equivalent concentration above about 10 nM; inconclusive means mostly about 1.1 nM to 9.6 nM
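Intrinsic fluorescence at 340/450 nm (ex/em) was read after 15 min at room temperature in pH 8.0, 100 mM Tris. Each compound concentration expressed as 4-MU-equivalent concentration from a six-point 4-MU standard series on each plate.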
HADH2 inhib: blocks human hydroxyacyl-CoA dehydrogenase type II | Q99714 | recombinant HADH2, NADH fluorescence, beta-hydroxybutyryl-CoA | Potency, µM (doses to about 57.1 µM), for inactives: at the highest dose activity change, negative = inhibition, actives largely listed as inhibitors | 73,000 tested, 3.4% active | AID 886; further: potency means the concentration at half of the fitted maximal effect; on the % scale 0 is the no-effect control and ±100 the full control effect; nearly all actives have a fitted effect of over 60% in size
Target sequence (Q99714 whole entry, looked up, one chain of several): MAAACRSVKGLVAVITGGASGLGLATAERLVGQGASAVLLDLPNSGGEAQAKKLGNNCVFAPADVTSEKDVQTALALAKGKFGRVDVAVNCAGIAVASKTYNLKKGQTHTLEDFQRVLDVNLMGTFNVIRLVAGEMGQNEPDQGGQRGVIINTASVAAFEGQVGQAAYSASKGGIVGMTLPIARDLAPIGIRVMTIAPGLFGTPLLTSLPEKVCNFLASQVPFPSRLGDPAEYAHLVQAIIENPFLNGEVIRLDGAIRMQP
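20 nM HADH2 + cpd, 15 min RT; add 1 mM NAD+/90 uM beta-hydroxybutyryl-CoA; kinetic fluorescence 360/450 nm, 4 min. Tris-HCl pH 9.0, 0.01% Tween-20.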
Numbers without * were called inactive; ! = not active in a repeat; [ ] = dose if it differs, or a comment. Shown are actives, neighbours in structure and some others; about 14% of the full set was active somewhere. Unless noted, the call rests on the fitted dose curve; in most records, active means well fitted curve in the direction sought with a large enough effect; inconclusive means small, poorly fitted or top-dose-only effect, or another doubt; inactive means no such curve, though single readings can be large; an effect the other way counts as inactive or inconclusive.

How did FC(F)(F)c1cccc(-c2nc3nc(Cl)c(Cl)nc3[nH]2)c1 do in these assays?
A350 autofl: 1.3e-06M*; CRE-bla Fsk: 13%[7.6 µM]; HSD17B inh: 4µM*; AID923: 4%[11.5 µM]; 4-MU autofl: 1.2e-06M*; HADH2 inhib: -25%[11.4 µM]

What do the screens show for `Cc1cc(N2CCN(C(=O)c3ccco3)CC2)n2nc(-c3cccc(F)c3)cc2n1`?
A350 autofl: inconclusive; CRE-bla Fsk: 1%; HSD17B inh: inconclusive; AID923: 10%; 4-MU autofl: 1.2e-08M*; HADH2 inhib: inconclusive

What do the screens show for `CCC1C(O)=C(c2ccccn2)C(=N)N1c1ccccc1` (configuration not stated)?
A350 autofl: 1.4e-08M*; CRE-bla Fsk: -15%; HSD17B inh: 5%; AID923: 1%; 4-MU autofl: inconclusive; HADH2 inhib: 3%

How did Cc1ccc(CNC(=O)C2(CC(C)C)C=CCN2C(=O)c2ccccc2)o1 (configuration not stated) do in these assays?
CRE-bla Fsk: -11%; HSD17B inh: -9%; AID923: 1%; HADH2 inhib: 13%

How did Cc1cnc(CNc2cc(-c3ccccc3CN(C)C)ncn2)cn1 do in these assays?
A350 autofl: inactive; CRE-bla Fsk: -4%; HSD17B inh: inconclusive; AID923: 1%; 4-MU autofl: inactive; HADH2 inhib: inconclusive

How did Cc1[nH]c(C)c(CN(C)C)c1CN(C)C do in these assays?
A350 autofl: inactive; CRE-bla Fsk: 3%[7.6 µM]; HSD17B inh: 4%[11.4 µM]; AID923: 3%[11.5 µM]; 4-MU autofl: inactive; HADH2 inhib: 7%[11.4 µM]

What do the screens show for `COc1cccc(C(c2sc3ncnn3c2O)N2CCc3ccccc3C2)c1` (configuration not stated)?
CRE-bla Fsk: inconclusive; HSD17B inh: 32µM*; AID923: -5%; HADH2 inhib: -26%

How did CN1CCCC[C@@H]1CCN1c2ccccc2Sc2ccc(S(C)=O)cc21 (some centres not stated) do in these assays?
A350 autofl: inconclusive; CRE-bla Fsk: inconclusive; HSD17B inh: -16%[11.4 µM]; AID923: -5%[11.5 µM]; 4-MU autofl: inconclusive; HADH2 inhib: 4µM*!

How did C#CCCCO/N=C1/C[C@@H](O)[C@@H](O)[C@@H]2[C@@H]3C(=O)N(C[C@@H]4CCCO4)C(=O)[C@H]3CC[C@@H]12 do in these assays?
HSD17B inh: 1%[11.4 µM]; AID923: -1%[11.5 µM]; HADH2 inhib: 0%[11.4 µM]

How did N#Cc1nc(-c2ccccc2Cl)oc1N1CCOCC1 do in these assays?
A350 autofl: 2.8e-08M*; CRE-bla Fsk: inconclusive; HSD17B inh: 32µM*; AID923: 0%; 4-MU autofl: 2.5e-08M*; HADH2 inhib: 48%

Results for Cc1ccccc1-n1nc(C)c2cc(C(=O)N3CCOCC3)sc21 ?
A350 autofl: inactive; CRE-bla Fsk: -4%; HSD17B inh: -3%; AID923: -1%; 4-MU autofl: inactive; HADH2 inhib: 10%

Results for C[C@]12CCC(=O)C=C1CC[C@@H]1[C@@H]2C(=O)C[C@@]2(C)[C@H]1CC[C@]2(O)C(=O)CO ?
A350 autofl: inconclusive; HSD17B inh: 7.9µM*; AID923: -3%; 4-MU autofl: inconclusive; HADH2 inhib: 6%

What do the screens show for `COc1ccc(-n2c(CSc3nc(C)cc(C)n3)nnc2SCC(=O)Nc2nccs2)cc1`?
A350 autofl: 1.4e-08M*; CRE-bla Fsk: -4%; HSD17B inh: 5%; AID923: 1%; 4-MU autofl: 1.5e-08M*; HADH2 inhib: 14%

What do the screens show for `COc1ccc(C2C3=C(CCCC3=O)Nc3nc(C(F)(F)F)nn32)cc1OC` (configuration not stated)?
A350 autofl: 7.2e-08M*; CRE-bla Fsk: inconclusive; HSD17B inh: 25µM*; AID923: -1%; 4-MU autofl: 8e-08M*; HADH2 inhib: -27%

What do the screens show for `C=CCN1C(=O)CS/C1=C(\C#N)S(=O)(=O)c1ccc(C)cc1`?
A350 autofl: inactive; CRE-bla Fsk: -5%; HSD17B inh: 10µM*; AID923: -1%; 4-MU autofl: inactive; HADH2 inhib: 16µM*

What do the screens show for `CC(=O)N(C[C@@H](C)C(=O)O)c1c(I)cc(I)c(N)c1I`?
A350 autofl: inactive; CRE-bla Fsk: 5%[17.1 µM]; HSD17B inh: 4%[25.6 µM]; AID923: -2%[25.7 µM]; 4-MU autofl: inactive; HADH2 inhib: -6%[25.6 µM]

How did CCSc1nc2n(n1)C(c1cccc(F)c1)C1=C(CCCC1=O)N2 (configuration not stated) do in these assays?
A350 autofl: 7.7e-08M*; CRE-bla Fsk: 22%; HSD17B inh: inconclusive; AID923: 2%; 4-MU autofl: 6.3e-08M*; HADH2 inhib: inconclusive

How did CC(C)Sc1nc2c(c(=O)[nH]c(=O)n2C)n1CCc1ccccc1 do in these assays?
A350 autofl: inactive; CRE-bla Fsk: inconclusive; HSD17B inh: 5%; AID923: 1%; 4-MU autofl: inactive; HADH2 inhib: inconclusive

What do the screens show for `Cc1cc(N2CCN(C)CC2)n2nc(-c3ccc(Cl)cc3)nc2n1`?
A350 autofl: inactive; CRE-bla Fsk: 10%[7.6 µM]; HSD17B inh: 3%[11.4 µM]; AID923: 1%[11.5 µM]; 4-MU autofl: inactive; HADH2 inhib: 24%[11.4 µM]

What do the screens show for `C/C=C\C1=C(CO)[C@H](O)[C@H]2O[C@H]2[C@H]1O`?
HSD17B inh: -2%[11.4 µM]; AID923: -3%[11.5 µM]; HADH2 inhib: -15%[11.4 µM]

Results for COc1ccccc1-c1cc(N(C)Cc2ccco2)ncn1 ?
A350 autofl: inconclusive; CRE-bla Fsk: inconclusive; HSD17B inh: 32µM*; AID923: 1%; 4-MU autofl: inconclusive; HADH2 inhib: -12%

Results for Nc1ccc(-c2ccc(Nc3cc(S(=O)(=O)O)c(N)c4c3C(=O)c3ccccc3C4=O)cc2)c(S(=O)(=O)O)c1 ?
A350 autofl: inactive; CRE-bla Fsk: 1%[7.6 µM]; HSD17B inh: 3.2µM*; AID923: 0%[11.5 µM]; 4-MU autofl: inactive; HADH2 inhib: -20%[11.4 µM]

How did CCN(CC)CCN1C(=O)c2ccccc2NC1c1cccc(F)c1 (configuration not stated) do in these assays?
CRE-bla Fsk: 2%; HSD17B inh: 32µM*; AID923: 6%; HADH2 inhib: -22%

How did Cc1cc2oc3c(c(=O)c2cc1C)C(c1cccc(Br)c1)N(Cc1ccco1)C3=O (configuration not stated) do in these assays?
A350 autofl: inactive; CRE-bla Fsk: -4%; HSD17B inh: -5%; AID923: 1%; 4-MU autofl: inactive; HADH2 inhib: 7%

What do the screens show for `CCc1ccc2[nH]c(=O)c(CN(CCO)C(=O)NCc3ccccc3)cc2c1`?
A350 autofl: inconclusive; CRE-bla Fsk: -7%; HSD17B inh: inconclusive; AID923: 2%; 4-MU autofl: inactive; HADH2 inhib: 2%

How did CC1CCC2CC1C2(C)C (configuration not stated) do in these assays?
CRE-bla Fsk: -7%; HSD17B inh: -2%; AID923: 2%; HADH2 inhib: -2%
